Test results: PubChem BioAssay (Tox21)
Where “and” joins values, the source holds several entries; their conditions need not be identical. Identical values can stand only once. Inconclusive results are not listed. Calls of active or inactive are those of the source. Unless noted, calls come from the whole dose curve; as a rule, active = well fitted curve in the direction sought with a large enough effect in the repeat runs; inconclusive = weak or mixed curves; inactive = no such curve, though single readings can be large; an effect the other way counts as inactive or inconclusive.

Legend:
[1] = A CellTox Green Cytotoxicity Assay to monitor cytotoxicity in HepG2 cells - 8 hour (AID 1224890); note: nearly all actives have a fitted effect of over 45% in size; note: potency is the fitted concentration of half-maximal effect
Summary of the method: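 HepG2, 600 cells/well premixed w/ CellTox Green; 5 h settle, 37 C/5% CO2; pintool cpd add (DMSO); 37 C, 40 h; fluorescence read at 0, 8, 16, 24, 32, 40 h.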

[2] = qHTS assay to identify small molecule antagonists of the estrogen receptor alpha (ER-alpha) signaling pathway using the BG1 cell line in the presence of 0.1 nM 17-beta-estradiol - cell viability counter screen (AID 1259241); note: nearly all actives have a fitted effect of over 40% in size; note: potency is the fitted concentration of half-maximal effect
Summary of the method: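 Following 5 days in phenol red-free medium with charcoal-stripped serum, VM7Luc4E2 cells received test compounds alongside 0.1 nM 17beta-estradiol (final) at 37C for 22 hr. Live cells were then quantified via protease-substrate fluorescence.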

[3] = qHTS assay to identify small molecule antagonists of the androgen receptor (AR) signaling pathway using the MDA cell line in the presence of 0.5 nM R1881 - cell viability counter screen (AID 1259242); note: nearly all actives have a fitted effect of over 45% in size; note: potency is the fitted concentration of half-maximal effect
Summary of the method: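 Live-cell protease fluorescence, CellTiter-Fluor, 30 min at 37C. Cells: MDA-kb2, 3,000/well, preincubated 5 hr. Compounds plus 0.5 nM R1881 final, 16 hr, 37C, 0% CO2.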

[4] = qHTS assay to identify small molecule phospholipidosis (PLD) inducers (AID 1259344; active = well fitted curve in the direction sought with a large enough effect; an effect the other way counts as inactive or inconclusive)
Summary of the method: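 Image-based: LipidTOX Red pit count/intensity per well and per cell; HepG2, 24 h compound at 37 C, PFA fixation, Hoechst counterstain.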

[5] = qHTS assay to identify small molecule HDAC inhibitors (AID 1259364); note: potency is the fitted concentration of half-maximal effect;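 note: wild-type HCT-116 cells with endogenous class I/II HDAC activity; nearly all actives have a fitted effect of over 45% in size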
Summary of the method: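 HCT-116 (wild type), 1,500 cells/well, overnight; compound 2 hr 37C 5% CO2; HDAC-Glo I/II reagent 30 min RT; luminescence readout.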

[6] = qHTS assay to identify small molecule agonists of the sonic hedgehog signaling (Shh) pathway - cell viability counter screen (AID 1259366); note: nearly all actives have a fitted effect of over 50% in size; note: potency is the fitted concentration of half-maximal effect
Summary of the method: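 Compounds in DMSO were pin-transferred onto 3T3 Gli1-Luc cells that had settled 4hr; plates then stood 24hr at 37C and 5% CO2. One hour before the end, CellTiter-Fluor was added and fluorescence recorded.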

[7] = qHTS assay to identify small molecule antagonists of the sonic hedgehog signaling (Shh) pathway - cell viability counter screen (AID 1259367); note: nearly all actives have a fitted effect of over 55% in size; note: potency is the fitted concentration of half-maximal effect
Summary of the method: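 Tox21 library chemicals were tested on a Gli1-Luc NIH/3T3 clone (2,000 cells/well) stimulated by conditioned medium; viability was quantified as fluorescence from CellTiter-Fluor reagent added at 23 hr.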

[8] = qHTS assay to identify small molecule agonists of the sonic hedgehog signaling (Shh) pathway (AID 1259368; calls by dose curve;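 note: NIH/3T3-derived 3T3Gli1-Luc cells carrying a stable Gli1-driven firefly luciferase reporter; series mostly up to about 92 µM; nearly all actives have a fitted effect of over 15% in size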)
Summary of the method: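 Read-out: firefly luciferase luminescence from a Gli1 response element reporter stably integrated in NIH/3T3-derived 3T3Gli1-Luc cells, measured 30 min at room temperature after reagent addition. Compound exposure lasted 24 hr at 37 C, 5% CO2.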

[9] = qHTS assay to identify small molecule antagonists of the sonic hedgehog signaling (Shh) pathway (AID 1259369; calls by dose curve; note: nearly all actives have a fitted effect of over 45% in size; note: potency is the fitted concentration of half-maximal effect)
Summary of the method: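 Luminescence readout: firefly Luc under Gli1 response element in 3T3Gli1-Luc cells (NIH/3T3 clone). Antagonist mode, stimulation by conditioned medium; compound exposure 24hr at 37 C, 5% CO2.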

[10] = target: Estrogen receptor beta (Homo sapiens) (UniProt Q92731); assay: qHTS assay to identify small molecule agonists of the estrogen receptor beta (ER-beta) signaling pathway (AID 1259377; active = well fitted activation curve with a large enough effect in the signal ratio in the repeat runs, not every such curve was filed as active; the % refers to the signal ratio)
Summary of the method: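 qHTS in ER-beta-UAS-bla HEK293T cells: 6 hr settling, then 16 hr compound at 37C, then LiveBLAzer substrate 2 h at RT before fluorescence reading.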

[11] = qHTS assay to identify small molecule agonists of the androgen receptor (AR) signaling pathway in the presence of an antagonist - cell viability counter screen (AID 1259379); note: nearly all actives have a fitted effect of over 25% in size; note: potency is the fitted concentration of half-maximal effect
Summary of the method: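 Viability counter screen: CellTiter-Fluor fluorescence, measured in the same wells as the luciferase read-out. MDA-kb2 cells, 3,000/well, with nilutamide at 3.0uM final and compounds at 15 concentrations, 16 hr at 37C, 0% CO2.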

[12] = qHTS assay to identify small molecule agonists of the estrogen receptor beta (ER-beta) signaling pathway - cell viability counter screen (AID 1259380); note: nearly all actives have a fitted effect of over 30% in size; note: potency is the fitted concentration of half-maximal effect
Summary of the method: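 Luminescence read-out (CellTiter-Glo, 30 min, room temp) taken in the same wells as the beta-lactamase reporter assay; ER-beta-UAS-bla HEK293T cells exposed to DMSO-dissolved compounds for 16 hr at 37C in 2% charcoal-stripped FBS medium.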

[13] = qHTS assay to identify small molecule agonists or antagonists of the thyroid stimulating hormone receptor (TSHR) signaling pathway - wild type cell line counter screen (AID 1259384; calls by dose curve)
Summary of the method: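 Wild-type Hek293 cells, 800/well, 18 h at 37C, then compound with Ro20-1724 for 30 min RT. cAMP by HTRF (cAMP-d2/anti-cAMP cryptate), 1 h RT, fluorescence read. 15 concentrations, triplicates.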

[14] = qHTS assay to identify small molecule HDAC inhibitors - cell viability counter screen (AID 1259365); note: series mostly up to about 92 µM; nearly all actives have a fitted effect of over 50% in size
Summary of the method: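 HCT-116 wild-type, overnight attachment; 2hr drug exposure, 37C; CellTiter-Glo luminescent ATP readout after 30min RT.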

[15] = target: Estrogen receptor (Homo sapiens) (UniProt P03372); assay: qHTS assay to identify small molecule agonists of the estrogen receptor alpha (ER-alpha) signaling pathway in the presence of an antagonist (AID 1259383; calls by dose curve; note: top concentration of the series differs between compounds; nearly all actives have a fitted effect of over 15% in size)
Summary of the method: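 Luciferase luminescence (ONE-Glo, 30min at room temperature) measured in VM7Luc4E2 cells after 22hr compound exposure at 15 concentrations, with 10.0nM ICI-182,780 final present; cells express endogenous ER-alpha and carry four EREs upstream of luciferase.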

[16] = qHTS assay to identify small molecule antagonists of the estrogen receptor beta (ER-beta) signaling pathway - cell viability counter screen (AID 1259382); note: nearly all actives have a fitted effect of over 55% in size; note: potency is the fitted concentration of half-maximal effect
Summary of the method: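 Luminescent ATP read-out (CellTiter-Glo, 30 min, RT) taken in the same wells as the bla reporter assay. HEK293T ER-beta-UAS-bla cells in 2% charcoal-stripped FBS were exposed to compounds with 1nM E2 for 16 hr at 37C.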

[17] = target: Estrogen receptor beta (Homo sapiens) (UniProt Q92731); assay: qHTS assay to identify small molecule antagonists of the estrogen receptor beta (ER-beta) signaling pathway (AID 1259378; active = well fitted inhibition curve with a large enough effect in the signal ratio in the repeat runs, not every such curve was filed as active; the % refers to the signal ratio)
Summary of the method: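 ER-beta-UAS-bla HEK293T cells in 2% charcoal-stripped FBS medium treated with compound plus 1nM final 17-beta-estradiol for 16 hr at 37C. Beta-lactamase reporter read by FRET substrate fluorescence after 2 hours at room temperature.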

Measured: Potency

Sequence of Estrogen receptor beta (Homo sapiens) (Q92731 whole entry, looked up): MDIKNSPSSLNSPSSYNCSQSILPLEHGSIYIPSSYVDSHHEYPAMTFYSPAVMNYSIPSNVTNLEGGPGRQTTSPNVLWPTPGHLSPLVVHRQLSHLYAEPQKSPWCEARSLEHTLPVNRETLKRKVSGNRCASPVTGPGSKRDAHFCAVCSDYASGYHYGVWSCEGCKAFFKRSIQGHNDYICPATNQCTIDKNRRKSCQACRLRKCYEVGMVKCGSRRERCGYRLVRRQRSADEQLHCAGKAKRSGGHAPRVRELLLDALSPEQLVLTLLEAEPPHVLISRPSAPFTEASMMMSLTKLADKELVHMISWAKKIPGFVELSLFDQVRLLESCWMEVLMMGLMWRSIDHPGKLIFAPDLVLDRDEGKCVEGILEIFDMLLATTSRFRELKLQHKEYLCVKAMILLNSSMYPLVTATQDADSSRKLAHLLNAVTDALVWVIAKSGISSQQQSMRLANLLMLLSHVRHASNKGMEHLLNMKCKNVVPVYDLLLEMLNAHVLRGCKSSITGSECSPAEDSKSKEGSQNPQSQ
Sequence of Estrogen receptor (Homo sapiens) (P03372 whole entry, looked up): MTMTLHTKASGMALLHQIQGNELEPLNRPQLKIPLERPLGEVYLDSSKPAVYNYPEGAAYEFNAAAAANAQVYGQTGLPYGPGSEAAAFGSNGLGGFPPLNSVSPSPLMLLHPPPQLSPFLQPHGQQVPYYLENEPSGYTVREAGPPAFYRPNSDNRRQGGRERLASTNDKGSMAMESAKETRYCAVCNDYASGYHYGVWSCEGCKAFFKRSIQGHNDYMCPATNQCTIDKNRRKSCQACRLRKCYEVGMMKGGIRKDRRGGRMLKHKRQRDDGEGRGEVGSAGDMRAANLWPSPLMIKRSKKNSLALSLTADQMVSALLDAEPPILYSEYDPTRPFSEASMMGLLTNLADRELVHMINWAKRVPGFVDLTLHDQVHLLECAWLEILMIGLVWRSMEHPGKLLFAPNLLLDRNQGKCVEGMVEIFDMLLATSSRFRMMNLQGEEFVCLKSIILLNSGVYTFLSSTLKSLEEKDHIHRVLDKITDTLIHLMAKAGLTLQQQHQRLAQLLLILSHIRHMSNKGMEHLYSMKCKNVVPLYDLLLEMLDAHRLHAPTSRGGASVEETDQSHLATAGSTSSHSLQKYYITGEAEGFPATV

O=C(Nc1cccc2c(=O)cc(-c3nn[nH]n3)oc12)c1ccc(OCCCCc2ccccc2)cc1
inactive: [2] | [3] | [4] | [5] | [6] | [7] | [8] | [9] | [10] | [11] | [13]
active: [1] 21.3 µM | [12] 10.6 µM

C/C=C\C/C=C/CCCCCCCCOC(C)=O
inactive: [1] | [2] | [3] | [5] | [14] | [7] | [11] | [15]
active: [12] 61.1 µM

Cc1cccc(O)c1N
active: [2] 61.8 µM | [7] 61.8 µM | [9] 15.5 µM
inactive: [1] | [3] | [5] | [14] | [11] | [13]

CCCCCCCCC(CCCCCC)C(=O)O (stereo not drawn)
active: [12] 8.63 µM
inactive: [1] | [2] | [3] | [5] | [14] | [6] | [7] | [8] | [9] | [11] | [13]

CC(=O)NC1(c2cccc(F)c2)CCN(CC[C@@]2(c3ccc(Cl)c(Cl)c3)CN(c3ccccc3)C(=O)CO2)CC1
active: [6] 24.4 µM | [9] 24.4 µM | [12] 24.4 µM | [16] 21.7 µM
inactive: [1] | [2] | [3] | [5] | [14] | [8] | [15]

Brc1cc(Br)c(Oc2cc(Br)c(Br)cc2Br)cc1Br
active: [12] 29.9 µM
inactive: [1] | [2] | [3] | [5] | [14] | [6] | [7] | [8] | [9] | [17] | [11] | [15]

CCC1CO1 (stereo not drawn)
inactive: [1] | [2] | [3] | [5] | [14] | [6] | [7] | [8] | [9] | [17] | [11] | [12] | [16] | [13]

CC(CCC(=O)O)C(=O)O (stereo not drawn)
inactive: [1] | [2] | [3] | [5] | [14] | [6] | [7] | [8] | [10] | [17] | [11] | [12] | [16] | [13]

CCCCCCCCCCCCCCN(CCO)CCO
active: [1] 54.9 µM | [3] 48.6 µM | [6] 61.1 µM | [9] 19.3 µM | [11] 61.1 µM | [12] 54.5 µM | [16] 48.6 µM
inactive: [2] | [5] | [14] | [7] | [8]

CC1CC(C)C(=O)C1=O (stereo not drawn)
inactive: [1] | [2] | [3] | [5] | [14] | [6] | [7] | [8] | [10] | [17] | [11] | [12] | [16] | [13]

CC(=O)[C@H]1[C@H](C#N)C[C@H]2[C@@H]3CC=C4C[C@@H](O)CC[C@]4(C)[C@H]3CC[C@@]21C
inactive: [1] | [2] | [3] | [5] | [14] | [7] | [8] | [10] | [11] | [15]
active: [12] 29.5 µM

CCCCCCNC(=O)n1cc(F)c(=O)[nH]c1=O
inactive: [1] | [2] | [3] | [4] | [5] | [7] | [8] | [17] | [11] | [16] | [13]

CC(C)C=O
inactive: [1] | [2] | [3] | [5] | [14] | [6] | [7] | [8] | [9] | [10] | [11] | [12] | [16] | [13]

O=c1c(O)c(-c2ccc(O)cc2)oc2cc(O)cc(O)c12
active: [5] 21.6 µM and 16.4 µM | [7] 48.4 µM | [9] 21.6 µM and 26 µM
inactive: [1] | [2] | [3] | [14] | [6] | [8] | [11] | [16] | [13]

Cc1ccc(CO)cc1
inactive: [1] | [2] | [3] | [5] | [14] | [6] | [7] | [8] | [9] | [10] | [17] | [11] | [12] | [16] | [15] | [13]

Cc1ccco1
inactive: [1] | [2] | [3] | [5] | [14] | [6] | [7] | [9] | [11] | [12] | [16] | [15] | [13]

Cc1ccc(OC(=O)c2ccccc2O)cc1
inactive: [1] | [2] | [3] | [14] | [6] | [7] | [8] | [9] | [11] | [12] | [16]
active: [5] 15.4 µM

CC[C@]1(O)C[C@H]2CN(CCc3c([nH]c4ccccc34)[C@@](C(=O)OC)(c3cc4c(cc3OC)N(C=O)[C@H]3[C@@](O)(C(=O)OC)[C@H](OC(C)=O)[C@]5(CC)C=CCN6CC[C@]43[C@@H]65)C2)C1
inactive: [1] | [2] | [3] | [5] | [14] | [8] | [16] | [15]
active: [9] 0.0266 µM

CC(=O)Nc1cc(S(=O)(=O)O)cc2cc(S(=O)(=O)O)c(N=Nc3ccccc3)c(O)c12
active: [2] 19.3 µM | [3] 27.3 µM | [6] 27.3 µM | [7] 24.3 µM | [11] 27.3 µM
inactive: [1] | [5] | [8] | [9] | [10] | [17] | [12] | [16] | [15]
